{"source": "PubChem BioAssay (EPA / NIEHS)", "note": "Records with an inconclusive call do not appear. The source made the active and inactive calls. How the source made its calls: active means hit-call score of the fitted dose curve at least 0.9, where 1 is the maximum; inconclusive means response in the unintended direction; inactive means score below 0.9.", "data": [{"read-out": "sulfotransferase (SULT2A), SULT2A1 (gene 6822)", "experiment": "CLD_SULT2A_48hr: CellzDirect (CLD) Gene Expression Assay for sulfotransferase (SULT2A) at 48 hours (AID 2283710);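 further: hits raise SULT2A1 transcript above the 0.2% DMSO vehicle baseline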", "method": "CLD_48hr is a cell-based, multiplexed-readout assay that uses hepatocyte, a human liver primary cell, with measurements taken at 48 hours after chemical dosing in a 96-well plate.CLD_SULT2A_48hr is one of 16 assay component(s) measured or calculated from the CLD_48hr assay. It is designed to make measurements of mRNA induction, a form of inducible reporter, as detected with chemiluminescence signals by Quantitative Nuclease Protection Assay (qNPA) technology.Data from the assay component CLD_SULT2A_48hr was analyzed at the endpoint, CLD_SULT2A_48hr, in the positive analysis fitting direction relative to DMSO as the negative control and baseline of activity. Using a type of inducible reporter, gain-of-signal activity can be used to understand changes in the reporter gene as they relate to the gene SULT2A1. Furthermore, this assay endpoint can be referred to as a primary readout. To generalize the intended target to other relatable targets, this assay endpoint is annotated to the transferase intended target family, where subfamily is sulfotransferase.\nHuman hepatocyte cultures were treated daily for two consecutive days with fresh dosing solutions containing appropriate concentrations of the 320 ToxCast chemicals (chemical identities were blinded to CellzDirect and other ToxCast collaborators), vehicle control (0.2% DMSO), and positive control inducers as summarized in Table 1. Due to the large number of treatment groups and chemicals examined, the ToxCast chemicals were divided into two groups (spanning two independent cultures of hepatocytes from separate donor preparations (Hu778: ToxCast plates 1 and 2; Hu776: ToxCast plates 3 and 4). Each preparation of human hepatocyte cultures was treated with respective vehicle control, medium only control, set of six positive controls/reference chemicals for the five hepatic receptor pathways, and a subset of eight of the ToxCast chemicals (indoxacarb, pyrithiobac-sodium, norflurazon, cyhalofop-butyl, methomyl, thiram, acetochlor, and propiconazole). These replicate data, coupled with internal replicates designed within the blinded ToxCast chemical library, provided additional data to evaluate interindividual differences between hepatocyte preparations and their potential impact on chemical profiles.Cell morphology and integrity were evaluated using phase-contrast microscopy as an indicator of hepatocyte cell health (Tyson & Green, 1987). Cultures for each treatment group (i.e., media, vehicle [0.2% DMSO], positive control inducers [multiple concentrations], and the ToxCast chemicals [multiple concentrations]) were observed and cell morphology was assessed relative to vehicle control cultures at each harvest time point (0, 6, 24, or 48 h). […] Images were evaluated at the conclusion of the study to assess changes in cell integrity and account for the effects of chemical exposure on uncharacteristic changes in concentration-dependent gene expression profiles. The results from these determinations of apparent cytotoxicity were annotated (yes/no) alongside the corresponding qNPA data for reference.At the conclusion of each treatment period, hepatocyte cultures (96-well) were washed with 1 volume of HBSS, lysed by addition of 25 ul ArrayPlate lysis buffer (HTG, Tucson, AZ), and 70 ul/well of Denaturation Oil, denatured by incubation at 95C for 10 min, and frozen at approximately -70C until analysis by nuclease protection assay (qNPA) (Roberts et al., 2007). For qNPA analysis, cell lysates were thawed at 50C for approximately 30 min, qNPA probes were added, and samples were incubated at 95C for 10 min to begin the detection process by denaturing the target RNA, dissociating the duplexes and secondary structure hybridization. At the conclusion of the hybridization period, S1 nuclease reagent was added to each sample to digest all nonprotected nucleotides at 50C for 60-90 min. […]", "values": [{"smiles": "Cc1nn(C)c(Oc2ccccc2)c1C=NOCc1ccc(C(=O)OC(C)(C)C)cc1", "outcome": "inactive"}, {"smiles": "CCCN(CCC)C(=O)SCC", "outcome": "inactive"}, {"smiles": "CCOC(=O)C(C)Oc1ccc(Oc2cnc3cc(Cl)ccc3n2)cc1", "note": "(centres undefined)", "outcome": "inactive"}, {"smiles": "CCC(C)OC(=O)N1CCCCC1CCO", "note": "(centres undefined)", "outcome": "inactive"}, {"smiles": "CCNc1nc(N)nc(Cl)n1", "outcome": "inactive"}, {"smiles": "COC(=O)CSc1cc(N=c2sc(=O)n3n2CCCC3)c(F)cc1Cl", "outcome": "inactive"}, {"smiles": "CCN(Cc1c(F)cccc1Cl)c1c([N+](=O)[O-])cc(C(F)(F)F)cc1[N+](=O)[O-]", "outcome": "inactive"}, {"smiles": "CCOC(=O)NCCOc1ccc(Oc2ccccc2)cc1", "outcome": "inactive"}, {"smiles": "COCCO", "outcome": "inactive"}, {"smiles": "CCCCOCCOCCOCc1cc2c(cc1CCC)OCO2", "AC50": "12 µM (active)"}, {"smiles": "CCCCOC(=O)C(C)Oc1ccc(Oc2ccc(C(F)(F)F)cn2)cc1", "note": "(centres undefined)", "outcome": "inactive"}, {"smiles": "COC(=O)c1c(Cl)nn(C)c1S(=O)(=O)NC(=O)Nc1nc(OC)cc(OC)n1", "outcome": "inactive"}, {"smiles": "CCSC(=O)N(CC(C)C)CC(C)C", "outcome": "inactive"}, {"smiles": "CCOC(=O)[C@H](C)Oc1ccc(Oc2nc3ccc(Cl)cc3o2)cc1", "outcome": "inactive"}, {"smiles": "COC(=O)c1ccccc1C(=O)O", "outcome": "inactive"}, {"smiles": "COC(=O)c1ccc(I)cc1S(=O)(=O)NC(=O)Nc1nc(C)nc(OC)n1", "outcome": "inactive"}, {"smiles": "CCCCC(CC)CN1C(=O)C2C3C=CC(C3)C2C1=O", "note": "(centres undefined)", "AC50": "20 µM (active)"}, {"smiles": "CC1(C)C(C=C(Cl)Cl)C1C(=O)OCc1cccc(Oc2ccccc2)c1", "note": "(centres undefined)", "outcome": "inactive"}, {"smiles": "CCOC(=O)C(C)Oc1ccc(Oc2nc3ccc(Cl)cc3o2)cc1", "note": "(centres undefined)", "outcome": "inactive"}, {"smiles": "CC(C)(C)[C@@H](O)[C@@H](Cc1ccc(Cl)cc1)n1cncn1", "outcome": "inactive"}, {"smiles": "CCN(CC)C(=O)c1cccc(C)c1", "outcome": "inactive"}, {"smiles": "CCCN(CCC)c1c([N+](=O)[O-])cc(C(F)(F)F)c(N)c1[N+](=O)[O-]", "outcome": "inactive"}, {"smiles": "COC(=O)c1ccc(CNS(C)(=O)=O)cc1S(=O)(=O)NC(=O)Nc1nc(OC)cc(OC)n1", "outcome": "inactive"}, {"smiles": "C#CCOC(=O)[C@@H](C)Oc1ccc(Oc2ncc(Cl)cc2F)cc1", "outcome": "inactive"}, {"smiles": "c1ccc(Nc2ccccc2)cc1", "AC50": "3.48 µM (active)"}, {"smiles": "CC(C)(c1ccc(O)cc1)c1ccc(O)cc1", "outcome": "inactive"}, {"smiles": "CCCCC(CC)COC(=O)c1ccccc1C(=O)O", "note": "(centres undefined)", "outcome": "inactive"}, {"smiles": "CCCOC(=O)NCCCN(C)C", "outcome": "inactive"}, {"smiles": "COc1c(Cl)ccc(Cl)c1C(=O)O", "outcome": "inactive"}, {"smiles": "CCC(O)=C1C(=O)CC(C(=O)O)CC1=O", "note": "(centres undefined)", "outcome": "inactive"}, {"smiles": "CSC(=O)c1cccc2nnsc12", "outcome": "inactive"}, {"smiles": "OB(O)O", "outcome": "inactive"}, {"smiles": "CCCOC(=O)c1ccc(C(=O)OCCC)nc1", "outcome": "inactive"}, {"smiles": "CCOC(=O)COc1cc(-n2ncc(C(F)(F)F)c(C)c2=O)c(F)cc1Cl", "outcome": "inactive"}]}]}
